From PubChem BioAssay AID493209 (National Center for Advancing Translational Sciences (NCATS), 2011)
Activity calls are given as the source filed them.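 Rule for the calls: active = compounds that raised 12-lipoxygenase product formation in the cuvette follow-up test, with a fitted potency; inactive = the rest, inconclusive results apart.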

Target: Polyunsaturated fatty acid lipoxygenase ALOX12 (Homo sapiens) (UniProt P18054)
Assay: Activators of 12-hLO (12-human lipoxygenase): 12hLO Cuvette-Based Hit Validation Assay of Followup Compounds
Settings: purified 12-hLO, cuvette UV 234 nm product formation
Protocol: The enzyme activity of 12-hLO was determined by a direct measurement of product formation by monitoring the absorbance at 234 nm in a 2 mL cuvette. IC50 values of inhibitors were obtained by measuring the enzymatic rate at a variety of concentrations (Carroll et al, Segraves et al). This assay was used to validate active or inconclusive putative activators identified in the primary screen (see related BioAssay AIDs). Assay Provider: Holman, T.R., University of California, Santa Cruz Screening Center PI: Austin, Christopher P. Screening Center: NIH Chemical Genomics Center
For control experiments, 2 mL of substrate buffer (10 uM arachidonic acid / 25 mM HEPES / 0.01% (v/v) Triton X-100, pH 8.0) was aliquoted in a cuvette with a magnetic stir bar. After equilibrium was ensured, an aliquot of inhibitor solvent was added (DMSO), and equilibrium was once again assured. The reaction was started by adding enzyme to the cuvette and the reaction was followed until completed. The inhibition experiments were performed as above, except the actual inhibitory compound was added instead of vehicle. To achieve an IC50, typically 5 concentrations of the inhibitor were studied. If the inhibitor concentration was constant, then five different reaction volumes were used. Step \ Parameter \ Value \ Description 1; UV-Vis; 234 nm; Equilibration 2; Reagent; 2 mL; Substrate buffer 3; UV-Vis; 234 nm; Equilibration 4; Reagent; varies; Compound 5; UV-Vis; 234 nm; Equilibration 6; Reagent; 50-200 nM; Enzyme 12-hLO 7; UV-Vis; 234 nm; Enzymatic reaction Step \ Notes 1; Blank cuvette to air. 2; 10 uM AA, 25 mM HEPES, 0.01% Triton X-100, pH 8. 3; No change in absorbance ensured. 4; Compound vehicle or compound in various concentrations depending on potency. 5; No change in absorbance ensured. 6; Enzyme concentration to achieve reaction rate between 0.02 and 0.04 AU/s. 7; Enzymatic reaction visualized until completion.

Sequence of Polyunsaturated fatty acid lipoxygenase ALOX12 (Homo sapiens) (P18054 whole entry, looked up): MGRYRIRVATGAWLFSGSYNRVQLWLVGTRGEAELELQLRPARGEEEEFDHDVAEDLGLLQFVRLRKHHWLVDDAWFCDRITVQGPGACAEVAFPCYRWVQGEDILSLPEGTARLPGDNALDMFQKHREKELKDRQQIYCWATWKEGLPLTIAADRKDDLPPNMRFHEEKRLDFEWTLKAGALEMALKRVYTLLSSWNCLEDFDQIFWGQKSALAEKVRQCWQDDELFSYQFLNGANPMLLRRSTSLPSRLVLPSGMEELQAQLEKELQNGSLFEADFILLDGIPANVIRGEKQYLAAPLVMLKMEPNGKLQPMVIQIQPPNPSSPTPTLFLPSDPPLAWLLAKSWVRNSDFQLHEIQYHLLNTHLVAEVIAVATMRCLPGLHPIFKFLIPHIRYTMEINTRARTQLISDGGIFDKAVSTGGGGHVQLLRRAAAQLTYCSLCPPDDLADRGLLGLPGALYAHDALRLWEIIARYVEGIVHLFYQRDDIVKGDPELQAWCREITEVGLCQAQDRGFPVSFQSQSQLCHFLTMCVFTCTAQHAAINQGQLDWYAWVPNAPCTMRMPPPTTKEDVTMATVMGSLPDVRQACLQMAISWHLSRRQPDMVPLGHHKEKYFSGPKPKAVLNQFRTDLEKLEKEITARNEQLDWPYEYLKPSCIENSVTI

Question: How did the Potency turn out when O=C(NC(=S)Nc1ccccc1N1CCCC1)c1ccc([N+](=O)[O-])cc1 was run?
Answer: Its Potency is 66.7 µM (active).

Question: How did the Potency turn out when Oc1ccc(CN2CCCc3ccccc32)c2cccnc12 was run?
Answer: Its Potency is 43.6 µM (active).

Question: For CCCOC(=O)c1ccc(Oc2c(-c3ccc(O)cc3O)n[nH]c2C)cc1, which outcome is on record?
Answer: Its outcome is “inactive”.

Question: How did the outcome turn out when Oc1ccccc1-c1cc(-c2ccc3c(c2)OCCO3)n[nH]1 was run?
Answer: Its outcome is “inactive”.

Question: How did the outcome turn out when Oc1ccccc1-c1cc(-c2ccccc2Cl)[nH]n1 was run?
Answer: The outcome was “inactive”.

Question: For CCc1cc(-c2[nH]ncc2-c2ccc3c(c2)OCO3)c(O)cc1O, which outcome is on record?
Answer: The outcome was “inactive”.

Question: For N#CC1=C(N)Oc2n[nH]c(-c3cccs3)c2C1C1CCCCC1 (stereo not given), which outcome is on record?
Answer: Its outcome is “inactive”.

Question: Oc1ccc(-c2csc(-c3ccccc3)n2)cc1O was tested. Which outcome did it give?
Answer: Its outcome is “inactive”.

Question: With O=C(Nc1nnc(-c2ccccn2)o1)c1ccc(Br)cc1 as the compound, how does the outcome read?
Answer: Its outcome is “inactive”.

Question: For Cc1ccc(C(=O)Nc2nnc(-c3ccco3)o2)cc1, which outcome is on record?
Answer: Its outcome is “inactive”.

Question: How did the outcome turn out when COc1cccc(CNc2ccc(S(=O)(=O)Nc3nccs3)cc2)c1O was run?
Answer: Its outcome is “inactive”.

Question: For Cc1cccnc1NCc1ccc(O)c2ncccc12, which Potency is on record?
Answer: Its Potency is 46.4 µM (active).

Question: For CCCOC(=O)c1ccc(Oc2cn[nH]c2-c2ccc(OC)cc2O)cc1, which outcome is on record?
Answer: The outcome was “inactive”.

Question: Oc1ccc(-c2nc(-c3ccc(O)c(O)c3)cs2)cc1 was tested. Which outcome did it give?
Answer: The outcome was “inactive”.

Question: For CC(Oc1ccc(Cl)cc1Cl)C(=O)Nc1ccc(S(=O)(=O)Nc2cnc3ccccc3n2)cc1 (stereo not given), which outcome is on record?
Answer: The outcome was “inactive”.

Question: How did the Potency turn out when CCOC(=O)CNC(c1ccccc1)c1cc(Br)ccc1NC(=O)CCN1CCOCC1 (stereo not given) was run?
Answer: The Potency was 70 µM (active).

Question: How did the outcome turn out when Cc1ccc(NC(=O)Nc2cccs2)c(Cl)c1 was run?
Answer: Its outcome is “inactive”.

Question: How did the outcome turn out when Cc1ccc(C(=O)Nc2nnc(-c3ccco3)o2)cc1C was run?
Answer: The outcome was “inactive”.

Question: For CCOC(=O)Cc1cc(=O)n(-c2nc3ccccc3s2)[nH]1, which outcome is on record?
Answer: Its outcome is “inactive”.

Question: Which outcome does the source give for COc1cc(CNc2ccc(O)cc2)cc(Br)c1OCc1ccccc1F here?
Answer: The outcome was “inactive”.

Question: With Cc1[nH]nc(-c2ccc(O)cc2O)c1-c1ccc(Cl)cc1 as the compound, how does the outcome read?
Answer: The outcome was “inactive”.

Question: With Cc1ccc(S(=O)(=O)Nc2ccc(NC(=O)Nc3cccc(C(F)(F)F)c3)cc2)cc1 as the compound, how does the outcome read?
Answer: The outcome was “inactive”.

Question: How did the outcome turn out when CCc1cc(-c2n[nH]c(C)c2Oc2ccc(C(C)C)cc2)c(O)cc1O was run?
Answer: The outcome was “inactive”.

Question: Oc1ccccc1-c1cc(-c2cccc(F)c2)n[nH]1 was tested. Which outcome did it give?
Answer: Its outcome is “inactive”.

Question: Which outcome does the source give for COc1ccc(Cc2nc(C(=O)Nc3ccc(OC)cc3)cs2)cc1 here?
Answer: The outcome was “inactive”.

Question: For Cc1cc(Cl)cc(Cl)c1OCC(=O)NCc1ccco1, which outcome is on record?
Answer: The outcome was “inactive”.

Question: CSCCC(NC(=O)c1ccc(Cl)cc1)C(=O)OCC(=O)Nc1ccc(C#N)cc1 (stereo not given) was tested. Which outcome did it give?
Answer: Its outcome is “inactive”.

Question: For O=C(/C=C/c1ccc(O)c(O)c1)c1ccc(S(=O)(=O)N2CCCCCC2)cc1, which outcome is on record?
Answer: The outcome was “inactive”.

Question: O=C(CSc1n[nH]c(-c2ccccc2)n1)c1ccc(O)c(O)c1 was tested. Which outcome did it give?
Answer: Its outcome is “inactive”.

Question: For Oc1ccc(Cl)cc1-c1cc(-c2ccco2)[nH]n1, which outcome is on record?
Answer: The outcome was “inactive”.

Question: COc1ccc(NC2=NCC(Cc3ccc(Br)cc3)S2)cc1 (stereo not given) was tested. Which outcome did it give?
Answer: The outcome was “inactive”.

Question: Which outcome does the source give for Cc1ccc(S(=O)(=O)Nc2nc(C)c(NC(=O)Nc3ccc(Cl)cc3Cl)s2)cc1 here?
Answer: Its outcome is “inactive”.

Question: How did the outcome turn out when CC(Oc1ccc(Cl)cc1Cl)C(=O)NC1=NN(c2ccccc2)C(=O)C1 (stereo not given) was run?
Answer: Its outcome is “inactive”.

Question: How did the outcome turn out when Cc1oc2c(O)c(O)ccc2c(=O)c1-c1cnn(-c2ccccc2)c1 was run?
Answer: Its outcome is “inactive”.

Question: c1ccc(-c2nc(NCc3cccnc3)c3oc4ccccc4c3n2)cc1 was tested. Which outcome did it give?
Answer: Its outcome is “inactive”.

Question: COc1ccc(-c2[nH]ncc2-c2ccc(Cl)cc2)c(O)c1 was tested. Which outcome did it give?
Answer: The outcome was “inactive”.

Question: Cc1nc(N)sc1-c1csc(N(C)c2ccc(O)cc2)n1 was tested. Which outcome did it give?
Answer: Its outcome is “inactive”.

Question: How did the outcome turn out when CC1=NN(c2ccc(Cl)cc2)C(=O)C1C(c1cccc(O)c1)c1c(C)[nH]n(-c2ccc(Cl)cc2)c1=O (stereo not given) was run?
Answer: The outcome was “inactive”.

Question: With COc1ccc2nc(NC(=O)c3cccc(OCc4c(C)noc4C)c3)sc2c1 as the compound, how does the outcome read?
Answer: Its outcome is “inactive”.

Question: How did the outcome turn out when CC1=NN(c2ccc(Cl)cc2)C(=O)C1C(c1ccccc1O)c1c(C)[nH]n(-c2ccc(Cl)cc2)c1=O (stereo not given) was run?
Answer: The outcome was “inactive”.
